The record followed here is PubChem BioAssay (EPA / NIEHS).

Values joined by “and” are separate entries in the source; they are usually repeats but may differ in a detail not shown here. Identical values can stand only once. Some compounds were tested as several samples or in several runs, with calls that do not always agree. Active and inactive are the calls of the source. The calls were made as follows: active = hit-call score of the fitted dose curve at least 0.9, where 1 is the maximum; inactive = score below 0.9.

The nature of assay [1]: ATG_GLI_CIS: Attagene CIS-FACTORIAL HepG2 Assay for human Zinc Finger Protein GLI1 (AID 2282945). To be noted: HepG2, Attagene cis-factorial reporter mRNA, GLI element; actives raise or lower the signal. In outline:
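Transiently transfected HepG2 cells report endogenous transcription factor activity via cis-element-driven reporter units. After 24 h compound exposure, reporter mRNA was measured by RT-PCR with capillary electrophoresis; bidirectional fitting against DMSO baseline.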

Assay [2] has as its target Bile acid receptor (Homo sapiens) (UniProt Q96RI1). The assay is described as follows: ATG_IR1_CIS: Attagene CIS-FACTORIAL HepG2 Assay for human Nuclear Receptor Subfamily 1 Group H Member 4 (NR1H4), IR1 submotif (AID 2282946). To be noted: IR1 reporter transcription, actives raise or lower the signal. The method in brief:
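Fluorescence of capillary-separated, HpaI-digested RT-PCR reporter products gave IR1-element mRNA induction in HepG2 cells 24 h after dosing. Endogenous transcription factors drove the cis-regulated reporters; activity was fitted bidirectionally against DMSO.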

Assay [3] can be described thus: ATG_GRE_CIS: Attagene CIS-FACTORIAL HepG2 Assay for human Glucocorticoid Response Elements (GRE) (AID 2282947). To be noted: HepG2 GRE cis-reporter, Attagene multiplex mRNA; actives raise or lower the signal. In outline:
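Read-out: fluorescent reporter-transcript fragments separated by capillary electrophoresis after RT-PCR. Transiently transfected HepG2 cells carrying cis-element-driven reporter units were dosed for 24 h; gain or loss of signal fitted against DMSO control.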

Assay [4] is described as follows: ATG_ISRE_CIS: Attagene CIS-FACTORIAL HepG2 Assay for human Interferon Regulatory Factor 1 (IRF1) binding to an Interferon-Stimulated Response Element (ISRE) (AID 2282948). The conditions noted are these: HepG2 ISRE cis-reporter (Attagene), mRNA transcription readout; actives raise or lower the signal. In outline:
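Multiplexed mRNA reporter readout in human liver HepG2 cells: cis-element-driven reporters transfected, compound added for 24 h, transcripts amplified, fluorescently labelled and sized by capillary electrophoresis; curve fitting bidirectional against DMSO.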

Assay [5] in a line: ATG_M_32_CIS: Attagene CIS-FACTORIAL HepG2 Assay for M32 Transcription Factor (Internal Marker) (AID 2282949).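 Also: background control marker of the multiplexed CIS panel rather than a real target.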 The conditions noted are these: HepG2 Attagene cis-factorial M32 reporter, mRNA; actives raise or lower the signal. In outline:
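Using DMSO as baseline, bidirectional curve fits were applied to reporter mRNA signals. These came from transiently transfected HepG2 cells exposed for 24 h, with RNA analysed by RT-PCR, FAM primer extension, HpaI digestion and CE.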

Assay [6] in a line: ATG_M_06_CIS: Attagene CIS-FACTORIAL HepG2 Assay for M06 Transcription Factor (Internal Marker) (AID 2282950). To be noted: HepG2 Attagene CIS-FACTORIAL M06 internal marker reporter; actives raise or lower the signal. The method in brief: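 Terse: HepG2, transient MRTU transfection (FuGene 6), 24 h dosing; total RNA, oligo(dT) RT, PCR, FAM label, HpaI cut, capillary electrophoresis; bidirectional fit vs DMSO baseline; background-control endpoint.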

Assay [7] deals with Hypoxia-inducible factor 1-alpha (Homo sapiens) (UniProt Q16665). The assay is described as follows: ATG_HIF1a_CIS: Attagene CIS-FACTORIAL HepG2 Assay for human Hypoxia Inducible Factor 1 (HIF1A) (AID 2282951). To be noted: HepG2 Attagene cis-factorial HIF1a reporter transcription; actives raise or lower the signal. The method in brief: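 After 24 h chemical exposure of reporter-transfected HepG2 cells, reporter cDNA was PCR-amplified, labelled by 6-FAM primer extension (2 min 95 C, 20 s 68 C, 10 min 72 C), HpaI-cut (2 h, 37 C) and analysed by CE.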

The target of assay [8] is Hepatocyte nuclear factor 6 (Homo sapiens) (UniProt Q9UBC0). The assay is described as follows: ATG_HNF6_CIS: Attagene CIS-FACTORIAL HepG2 Assay for human Hepatocyte Nuclear Factor 6 (HNF6) (AID 2282952). The conditions noted are these: HepG2 Attagene cis-factorial HNF6 reporter transcription; actives raise or lower the signal. In outline:
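Endogenous transcription factor activity in human HepG2 liver cells was captured through cis-regulated reporter constructs. After 24 h treatment, reporter mRNA was measured by RT-PCR with capillary electrophoresis, and activity was fitted in both directions relative to DMSO.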

Assay [9] addresses Heat shock factor protein 1 (Homo sapiens) (UniProt Q00613). The assay can be described thus: ATG_HSE_CIS: Attagene CIS-FACTORIAL HepG2 Assay for human Heat Shock Transcription Factor 1 (HSE) (AID 2282953). The conditions noted are these: HepG2 HSE cis-reporter, Attagene RNA transcription; actives raise or lower the signal. In outline:
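Read-out: fluorescence of reporter-specific RT-PCR fragments separated by capillary electrophoresis. HepG2 carrying transfected cis-element reporter units; 24 h dosing; activity fitted in both directions relative to DMSO baseline.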

The nature of assay [10]: ATG_MRE_CIS: Attagene CIS-FACTORIAL HepG2 Assay for human Metal Responsive Element (MRE) (AID 2282954). To be noted: HepG2 MRE cis-reporter transcription, Attagene multiplex; actives raise or lower the signal. The method in brief: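 RT-PCR/capillary electrophoresis readout of reporter mRNA, 24 h post-dosing, in HepG2 cells transfected with multiplexed cis-regulated reporter constructs. Gain or loss of signal fitted bidirectionally against DMSO baseline.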

Assay [11] in a line: ATG_PBREM_CIS: Attagene CIS-FACTORIAL HepG2 Assay for human Phenobarbital-responsive Enhancer Module (PBREM) (AID 2282955). To be noted: HepG2 PBREM cis-reporter, Attagene multiplexed transcription; actives raise or lower the signal. In outline:
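Measures endogenous factor action on a phenobarbital-responsive enhancer module. HepG2 transiently carrying cis reporters, 24 h treatment, mRNA read-out by RT-PCR plus capillary electrophoresis.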

In assay [12] the target is Paired box protein Pax-6 (Homo sapiens) (UniProt P26367). The assay is described as follows: ATG_Pax6_CIS: Attagene CIS-FACTORIAL HepG2 Assay for human Paired Box 6 (PAX6) (AID 2282956). The conditions noted are these: HepG2 CIS-FACTORIAL PAX6 reporter transcription, RNA readout; actives raise or lower the signal. The method in brief: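 Fluorescent RT-PCR products separated by capillary electrophoresis report PAX6-linked promoter mRNA in HepG2 cells 24 h post-dose. Curves fitted bidirectionally, DMSO as negative control.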

Assay [13] can be described thus: ATG_PXRE_CIS: Attagene CIS-FACTORIAL HepG2 Assay for human Pregnane X Receptor Element (PXRE) (AID 2282957). To be noted: HepG2 Attagene CIS-FACTORIAL PXRE reporter, mRNA; actives raise or lower the signal. In outline: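 Endogenous transcription factor activity in HepG2 was gauged through induction of reporter mRNA driven by a cis-regulating promoter element, sampled 24 h post-treatment. Activity was fitted in both directions against DMSO negative control.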

A short description of assay [14]: ATG_PPRE_CIS: Attagene CIS-FACTORIAL HepG2 Assay for human Peroxisome Proliferator-activated Response Element (PPRE) (AID 2282958). The conditions noted are these: HepG2 PPRE cis-element reporter, Attagene transcription factor profiling; actives raise or lower the signal. In outline: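 PPRE activity in HepG2: transient cis-reporter transfection, 24 h compound incubation, reporter mRNA by RT-PCR and CE fluorescence; gain/loss fitted against DMSO.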

Assay [15] is described as follows: ATG_RORE_CIS: Attagene CIS-FACTORIAL HepG2 Assay for human RAR-related Orphan Receptor Element (RORE) (AID 2282959). To be noted: HepG2 Attagene cis-factorial RORE reporter, mRNA; actives raise or lower the signal. The method in brief: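 A 24-hour exposure of transfected HepG2 hepatoma cells precedes RNA isolation and reporter RT-PCR. Labeled products are digested with HpaI and resolved by capillary electrophoresis, with gain or loss of signal scored relative to DMSO.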

Assay [16] in a line: ATG_Sox_CIS: Attagene CIS-FACTORIAL HepG2 Assay for human SRY-box transcription factor (SOX) (AID 2282960). To be noted: HepG2 Attagene cis-factorial SOX reporter, mRNA; actives raise or lower the signal. The method in brief:
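HepG2, cis reporter units, 24 h exposure. Reporter mRNA: RT-PCR → FAM labelling → HpaI → CE fluorescence. Bidirectional fit vs DMSO.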

For assay [17], the target named is Transcription factor Sp1 (Homo sapiens) (UniProt P08047). The assay is described as follows: ATG_Sp1_CIS: Attagene CIS-FACTORIAL HepG2 Assay for human Specificity Protein 1 (Sp1) (AID 2282961). The conditions noted are these: HepG2 Sp1 cis-reporter transcription, actives raise or lower the signal. In outline:
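Liver-derived HepG2 cells, cis-element reporter library, 24 h treatment; RNA isolated, cDNA amplified with reporter-specific primers, FAM-labeled fragments sized on capillary analyzer. DMSO baseline, bidirectional curve fit.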

The nature of assay [18]: ATG_SREBP_CIS: Attagene CIS-FACTORIAL HepG2 Assay for human Sterol Regulatory Element Binding (SREBP) (AID 2282962). To be noted: HepG2 Attagene cis-factorial SREBP reporter, mRNA; actives raise or lower the signal. The method in brief:
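Endogenous factor activity is measured in HepG2 through multiplexed reporter units under cis-element control. Following a 24 h incubation, reporter transcripts are reverse-transcribed, PCR-amplified and sized by capillary electrophoresis; activity is fitted in both directions relative to DMSO.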

The target in assay [19] is Signal transducer and activator of transcription 3 (Homo sapiens) (UniProt P40763). The assay can be described thus: ATG_STAT3_CIS: Attagene CIS-FACTORIAL HepG2 Assay for human Signal Transducer and Activator of Transcription 3 (STAT3) (AID 2282963). To be noted: HepG2, Attagene cis-factorial STAT3 reporter transcription; actives raise or lower the signal. The method in brief:
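Readout: fluorescent reporter mRNA fragments resolved by capillary electrophoresis. Setup: HepG2 transfected with MRTUs reporting endogenous transcription-factor activity, dosed 24 h. Gain or loss of signal fitted bidirectionally against DMSO control.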

Assay [20] can be described thus: ATG_TA_CIS: Attagene CIS-FACTORIAL HepG2 Assay for human TA Basal Promoter (AID 2282964). To be noted: HepG2 Attagene CIS-factorial TA basal promoter reporter; actives raise or lower the signal. In outline:
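Transfected HepG2, 24 h compound exposure; RNA → RT-PCR → FAM primer extension → HpaI cut → CE fluorescence. Gain/loss-of-signal fitted against DMSO negative control. Background-control readout.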

Sequence of Hepatocyte nuclear factor 6 (Homo sapiens) (Q9UBC0 whole entry, looked up): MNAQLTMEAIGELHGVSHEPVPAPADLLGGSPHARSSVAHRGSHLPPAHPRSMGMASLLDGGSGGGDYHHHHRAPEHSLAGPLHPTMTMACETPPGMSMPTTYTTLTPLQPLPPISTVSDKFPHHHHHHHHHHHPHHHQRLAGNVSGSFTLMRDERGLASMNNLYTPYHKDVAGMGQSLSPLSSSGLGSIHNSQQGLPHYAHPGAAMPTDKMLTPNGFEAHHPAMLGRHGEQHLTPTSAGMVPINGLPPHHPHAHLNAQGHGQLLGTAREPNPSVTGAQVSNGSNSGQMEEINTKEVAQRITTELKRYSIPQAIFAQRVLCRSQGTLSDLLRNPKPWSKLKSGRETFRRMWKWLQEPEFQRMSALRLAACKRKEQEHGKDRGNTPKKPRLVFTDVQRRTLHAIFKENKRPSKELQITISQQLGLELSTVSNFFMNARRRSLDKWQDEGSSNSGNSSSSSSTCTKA
Sequence of Paired box protein Pax-6 (Homo sapiens) (P26367 whole entry, looked up): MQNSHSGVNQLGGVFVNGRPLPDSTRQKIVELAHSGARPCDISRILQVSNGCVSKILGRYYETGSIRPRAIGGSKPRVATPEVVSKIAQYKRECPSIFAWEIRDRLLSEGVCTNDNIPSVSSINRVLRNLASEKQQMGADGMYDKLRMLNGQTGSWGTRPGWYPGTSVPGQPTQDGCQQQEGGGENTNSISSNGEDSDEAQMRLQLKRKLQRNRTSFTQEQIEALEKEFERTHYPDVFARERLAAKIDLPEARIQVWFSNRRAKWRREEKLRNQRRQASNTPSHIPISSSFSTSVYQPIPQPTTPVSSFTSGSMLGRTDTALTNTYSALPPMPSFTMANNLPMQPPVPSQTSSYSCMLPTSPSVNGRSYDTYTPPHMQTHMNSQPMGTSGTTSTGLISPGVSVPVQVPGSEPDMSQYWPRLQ
Sequence of Bile acid receptor (Homo sapiens) (Q96RI1 whole entry, looked up): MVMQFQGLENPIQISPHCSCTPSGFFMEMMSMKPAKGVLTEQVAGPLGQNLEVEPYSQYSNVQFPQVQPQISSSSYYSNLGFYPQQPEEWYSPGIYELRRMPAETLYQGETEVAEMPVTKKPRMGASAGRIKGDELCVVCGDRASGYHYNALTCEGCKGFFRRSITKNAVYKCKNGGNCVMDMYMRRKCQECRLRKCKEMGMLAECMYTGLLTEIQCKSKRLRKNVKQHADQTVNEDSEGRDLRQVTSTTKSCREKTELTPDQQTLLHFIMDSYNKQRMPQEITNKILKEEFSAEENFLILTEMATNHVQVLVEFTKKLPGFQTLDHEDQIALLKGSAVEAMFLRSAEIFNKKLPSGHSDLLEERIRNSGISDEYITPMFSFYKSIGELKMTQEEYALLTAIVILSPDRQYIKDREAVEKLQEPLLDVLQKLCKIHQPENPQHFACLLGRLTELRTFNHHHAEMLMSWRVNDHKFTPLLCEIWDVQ
Sequence of Hypoxia-inducible factor 1-alpha (Homo sapiens) (Q16665 whole entry, looked up): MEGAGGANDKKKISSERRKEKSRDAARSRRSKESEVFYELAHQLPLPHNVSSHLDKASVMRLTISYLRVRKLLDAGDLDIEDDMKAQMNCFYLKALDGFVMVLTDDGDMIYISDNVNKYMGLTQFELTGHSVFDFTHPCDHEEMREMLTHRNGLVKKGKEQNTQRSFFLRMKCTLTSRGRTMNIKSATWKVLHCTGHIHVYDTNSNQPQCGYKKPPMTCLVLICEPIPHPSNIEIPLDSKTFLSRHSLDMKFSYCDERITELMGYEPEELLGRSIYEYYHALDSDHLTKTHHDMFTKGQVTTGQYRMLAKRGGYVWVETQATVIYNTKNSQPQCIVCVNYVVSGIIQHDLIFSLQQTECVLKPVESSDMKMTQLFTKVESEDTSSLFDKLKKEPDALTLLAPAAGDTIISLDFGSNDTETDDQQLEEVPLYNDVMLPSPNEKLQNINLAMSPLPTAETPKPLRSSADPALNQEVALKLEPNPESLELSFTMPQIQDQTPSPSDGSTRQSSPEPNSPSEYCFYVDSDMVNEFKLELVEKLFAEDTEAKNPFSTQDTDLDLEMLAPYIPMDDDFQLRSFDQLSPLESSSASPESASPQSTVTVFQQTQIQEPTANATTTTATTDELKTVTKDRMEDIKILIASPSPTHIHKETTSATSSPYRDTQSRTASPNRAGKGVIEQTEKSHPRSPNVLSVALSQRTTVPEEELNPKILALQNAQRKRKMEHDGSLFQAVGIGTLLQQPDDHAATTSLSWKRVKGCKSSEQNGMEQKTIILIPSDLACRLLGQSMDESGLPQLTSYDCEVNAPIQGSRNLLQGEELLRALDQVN
Sequence of Signal transducer and activator of transcription 3 (Homo sapiens) (P40763 whole entry, looked up, the tested form may be a part): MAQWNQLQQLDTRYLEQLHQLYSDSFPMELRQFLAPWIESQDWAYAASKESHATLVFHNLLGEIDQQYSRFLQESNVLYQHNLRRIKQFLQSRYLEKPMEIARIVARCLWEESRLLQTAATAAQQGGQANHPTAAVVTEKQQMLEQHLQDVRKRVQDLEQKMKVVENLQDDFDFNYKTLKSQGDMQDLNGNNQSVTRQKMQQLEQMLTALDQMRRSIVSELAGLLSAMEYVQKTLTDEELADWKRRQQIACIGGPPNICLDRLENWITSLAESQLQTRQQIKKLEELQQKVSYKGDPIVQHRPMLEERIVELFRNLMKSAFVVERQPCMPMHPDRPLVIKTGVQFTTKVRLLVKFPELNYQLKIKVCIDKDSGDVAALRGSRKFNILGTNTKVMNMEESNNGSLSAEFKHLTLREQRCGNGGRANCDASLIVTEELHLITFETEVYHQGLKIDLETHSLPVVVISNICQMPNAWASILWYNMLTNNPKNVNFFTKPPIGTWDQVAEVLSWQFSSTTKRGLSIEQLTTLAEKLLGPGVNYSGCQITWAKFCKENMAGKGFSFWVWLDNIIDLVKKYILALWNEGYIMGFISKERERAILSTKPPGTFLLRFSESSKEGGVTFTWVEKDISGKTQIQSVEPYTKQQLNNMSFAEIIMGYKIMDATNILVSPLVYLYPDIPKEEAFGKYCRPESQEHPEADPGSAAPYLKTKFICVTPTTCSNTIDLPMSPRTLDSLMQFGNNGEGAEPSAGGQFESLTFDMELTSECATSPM
Sequence of Transcription factor Sp1 (Homo sapiens) (P08047 whole entry, looked up, the tested form may be a part): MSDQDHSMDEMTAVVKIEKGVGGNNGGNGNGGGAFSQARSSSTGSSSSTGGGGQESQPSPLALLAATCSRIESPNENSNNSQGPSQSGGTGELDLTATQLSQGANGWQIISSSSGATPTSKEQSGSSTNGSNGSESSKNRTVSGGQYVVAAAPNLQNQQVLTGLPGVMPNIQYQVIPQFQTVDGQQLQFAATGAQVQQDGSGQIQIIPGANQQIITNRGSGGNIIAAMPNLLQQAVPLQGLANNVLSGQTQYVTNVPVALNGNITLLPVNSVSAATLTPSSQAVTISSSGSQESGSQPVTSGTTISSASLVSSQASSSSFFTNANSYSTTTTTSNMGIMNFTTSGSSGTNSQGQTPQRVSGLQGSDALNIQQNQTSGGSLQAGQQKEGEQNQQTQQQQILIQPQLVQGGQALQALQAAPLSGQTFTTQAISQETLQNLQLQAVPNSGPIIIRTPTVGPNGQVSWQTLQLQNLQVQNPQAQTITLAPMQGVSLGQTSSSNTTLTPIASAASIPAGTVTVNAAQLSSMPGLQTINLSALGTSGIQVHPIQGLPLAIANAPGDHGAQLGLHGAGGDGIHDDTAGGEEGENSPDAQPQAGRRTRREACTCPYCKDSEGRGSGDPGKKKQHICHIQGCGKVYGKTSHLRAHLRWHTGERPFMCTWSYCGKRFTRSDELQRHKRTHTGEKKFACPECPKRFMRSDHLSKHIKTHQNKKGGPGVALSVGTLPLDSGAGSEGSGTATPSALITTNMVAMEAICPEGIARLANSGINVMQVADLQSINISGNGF
Sequence of Heat shock factor protein 1 (Homo sapiens) (Q00613 whole entry, looked up, the tested form may be a part): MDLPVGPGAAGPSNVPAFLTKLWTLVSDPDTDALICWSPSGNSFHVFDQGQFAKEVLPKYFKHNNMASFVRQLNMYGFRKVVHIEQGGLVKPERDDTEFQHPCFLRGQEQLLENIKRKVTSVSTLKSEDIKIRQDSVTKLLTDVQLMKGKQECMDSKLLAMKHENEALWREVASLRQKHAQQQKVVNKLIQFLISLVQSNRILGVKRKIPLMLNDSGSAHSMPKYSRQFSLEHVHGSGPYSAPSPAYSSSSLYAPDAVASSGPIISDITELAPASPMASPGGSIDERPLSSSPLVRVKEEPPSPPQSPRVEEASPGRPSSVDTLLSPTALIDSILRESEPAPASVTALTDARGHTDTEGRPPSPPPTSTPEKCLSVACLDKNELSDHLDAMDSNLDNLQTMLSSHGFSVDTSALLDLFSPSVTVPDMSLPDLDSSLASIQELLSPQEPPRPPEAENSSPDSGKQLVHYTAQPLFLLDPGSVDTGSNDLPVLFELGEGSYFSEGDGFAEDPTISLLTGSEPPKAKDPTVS

For the molecule `NC(=O)C(F)(F)C(F)(F)C(F)(F)C(F)(F)F`, the molecule was called inactive in assay [1], in assay [2], in assay [3], in [4], in [5] and in assay [6]. Also, the outcome in assay [7], in [8], in [9], in [10], in [11] and in assay [12] was inactive. The outcome in [13], in [14], in [15], in [16], in assay [17] and in assay [18] was inactive. Further, the call in assay [19] and in assay [20] was inactive.
The AC50 is the concentration at which the activity in the assay is half-maximal. On to `OCCCC(F)(F)C(F)(F)C(F)(F)C(F)(F)C(F)(F)C(F)(F)C(F)(F)F`, for which the molecule was classed as inactive in [1], in assay [2], in [3], in assay [4], in assay [5] and in assay [6]. For the same molecule, the call in [7], in [8], in assay [9], in [10], in assay [11] and in [14] was inactive. Besides, the result in assay [15], in assay [16], in assay [17], in assay [18], in [19] and in [20] was inactive. In addition, the AC50 in assay [3] is 96.3 µM (active); in [5] it was 233 µM (active); in assay [7], 197 µM (active); in assay [8], 83 µM (active); in assay [9], 95.1 µM (active); in [10], 50 µM (active). Further, the AC50 in assay [11] was 150 µM (active); in [12], 50 µM (active) and 41.8 µM (active); in assay [15] it was 247 µM (active); in assay [16], 68.9 µM (active); in assay [17] it was 96.5 µM (active); in assay [18], 50 µM (active). For the same molecule, the AC50 in assay [19] was 78.9 µM (active).
As to `CC(Cc1ccc(O)c(O)c1)C(C)Cc1ccc(O)c(O)c1` (stereo unspecified), the molecule was called inactive in [1], in assay [2], in assay [3], in [4], in [5] and in [6]. Also, the molecule was classed as inactive in assay [8], in assay [14], in [18] and in [19]. Further, the half-maximal activity concentration (AC50) was 8.95 µM (active) in assay [7]; 57.7 µM (active) in assay [9]; 22.3 µM (active) in assay [10]; 9.19 µM (active) in assay [11]; 22.1 µM (active) in assay [12]; 8.39 µM (active) in [13]. Besides, the AC50 in [15] was 6.13 µM (active); in assay [16], 33.4 µM (active); in assay [17], 8.73 µM (active); in assay [20], 18.4 µM (active).
